PubChem BioAssay (EPA / NIEHS)
Inconclusive results are not listed. The source made the active and inactive calls. How the source made its calls: active means hit-call score of the fitted dose curve at least 0.9, where 1 is the maximum; inconclusive means response in the unintended direction; inactive means score below 0.9.

Target: Oxysterols receptor LXR-alpha (Homo sapiens) (UniProt Q13133)
Test: ATG_LXRa_TRANS: Attagene TRANS-FACTORIAL HepG2 Assay for human Liver X Receptor alpha (LXRa) (AID 2282980)
Details: HepG2 Attagene TRANS reporter, LXRa transactivation
Procedure, shortened: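 In this multiplexed TRANS system, compounds act on HepG2 cells carrying GAL4-UAS reporter units and a receptor-GAL4 fusion for 24 h. Induced reporter RNA is amplified, fluorescently labelled and sized by capillary electrophoresis, with DMSO as baseline.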

Sequence of Oxysterols receptor LXR-alpha (Homo sapiens) (Q13133 whole entry, looked up): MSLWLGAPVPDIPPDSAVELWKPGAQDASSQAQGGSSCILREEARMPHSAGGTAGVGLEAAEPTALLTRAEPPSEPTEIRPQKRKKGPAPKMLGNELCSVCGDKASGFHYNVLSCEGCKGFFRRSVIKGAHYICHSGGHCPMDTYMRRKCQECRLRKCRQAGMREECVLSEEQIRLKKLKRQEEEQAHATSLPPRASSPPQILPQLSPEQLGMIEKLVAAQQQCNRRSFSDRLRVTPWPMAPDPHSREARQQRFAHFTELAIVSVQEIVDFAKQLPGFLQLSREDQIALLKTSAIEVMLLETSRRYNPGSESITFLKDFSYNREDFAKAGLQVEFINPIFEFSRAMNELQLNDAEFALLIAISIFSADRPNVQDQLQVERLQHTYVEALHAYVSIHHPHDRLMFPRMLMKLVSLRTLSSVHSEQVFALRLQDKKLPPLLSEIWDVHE

outcome, inactive:
O=C(c1ccccc1)C(O)c1ccccc1 (stereo not drawn)
Cc1ncc([N+](=O)[O-])n1CCO
C=C(C)C(=O)OCCOCCOCCOC(=O)C(=C)C
C/C=C(\C)C(=O)OCCc1ccccc1
O=CCc1ccccc1
Nc1ccc2c(O)cc(S(=O)(=O)O)cc2c1
COC(CC(C)CCCC(C)(C)O)OC (stereo not drawn)
CCC1CCCCC1
CN(C)c1ccncc1
CCCCCCCCCC(C)C=O (stereo not drawn)
O=C(O)CCCCCCCCCCCC(=O)O
CCc1ccc(O)c(OC)c1
CC(C)c1ccccc1O
C=C(C)C(=O)OCCOC1CC2CC1C1C=CCC21 (stereo not drawn)
CCOc1ccc(N=Nc2ccc(C=Cc3ccc(N=Nc4ccc(OCC)cc4)cc3S(=O)(=O)O)c(S(=O)(=O)O)c2)cc1
COC(=O)c1ccc(C)cc1C1=NC(C)(C(C)C)C(=O)N1 (stereo not drawn) (tested in a mixture with another compound)
CC1(C)CCC[C@]2(C)[C@H]3CCO[C@]3(C)CC[C@@H]12
CCCCSCCCC
CCN(CCN)c1cccc(C)c1
CCCC(C)=O
OCC(O)c1ccccc1 (stereo not drawn)
Cc1occc(=O)c1OC(=O)C(C)C
CC(C)(N=C=O)c1cccc(C(C)(C)N=C=O)c1
COc1cccc(OC)c1O
CCC(C)c1cc([N+](=O)[O-])cc([N+](=O)[O-])c1OC(=O)OC(C)C (stereo not drawn)

Target: Oxysterols receptor LXR-beta (Homo sapiens) (UniProt P55055)
Sequence (P55055 whole entry, looked up): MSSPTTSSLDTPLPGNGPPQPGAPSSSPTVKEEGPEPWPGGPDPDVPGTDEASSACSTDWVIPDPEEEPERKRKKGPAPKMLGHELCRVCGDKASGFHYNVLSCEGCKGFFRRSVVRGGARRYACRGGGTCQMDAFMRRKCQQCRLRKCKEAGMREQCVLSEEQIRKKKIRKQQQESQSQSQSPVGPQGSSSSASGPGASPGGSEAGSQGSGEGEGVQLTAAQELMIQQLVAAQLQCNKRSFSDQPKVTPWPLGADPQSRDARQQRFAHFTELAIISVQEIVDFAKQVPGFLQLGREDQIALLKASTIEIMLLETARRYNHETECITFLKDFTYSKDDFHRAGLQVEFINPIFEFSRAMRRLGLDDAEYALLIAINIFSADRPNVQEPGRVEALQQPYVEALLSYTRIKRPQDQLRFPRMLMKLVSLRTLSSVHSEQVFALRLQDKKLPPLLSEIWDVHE
Test: ATG_LXRb_TRANS: Attagene TRANS-FACTORIAL HepG2 Assay for human Liver X Receptor beta (LXRb) (AID 2282981)
Details: HepG2 Attagene TRANS GAL4-LXRb reporter, mRNA
Procedure, shortened: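 Transient transfection HepG2 (multiplexed RTUs, GAL4-UAS); NR-Gal4 chimera; 24 h exposure; RNA → RT-PCR → 6-FAM primer extension → HpaI → CE; increase vs DMSO.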

outcome, inactive:
C=CC(=O)OCCC#N
CCCC(=O)C(CC)Sc1ccoc1C (stereo not drawn)
CC(C)NCC(O)COc1ccc(CC(N)=O)cc1 (stereo not drawn)
CCCCCCOC(=O)C(C)C
CCCC(O)C(O)CO (stereo not drawn)
CCCCCCOCCOCCO
O=C1OC(=O)c2c(Br)c(Br)c(Br)c(Br)c21
CC(=O)c1ccccn1
CCOc1ccccc1O
O=C1NC2NC(=O)NC2N1 (stereo not drawn)
CCCCCCCCCCCC(=O)OCC(O)CO (stereo not drawn)
CC(C)(CO)[C@@H](O)C(=O)NCCC(=O)O
CCOc1ccc(NC(=O)CC(C)=O)cc1
